Assay results as given in PubChem BioAssay AID1159580 (chemical genetic matrix, 2015).
The whole screen tested about 5,500 compounds, of which about 2,000 (36%) were called active. Another 18% or so got no clear call; they are omitted. Cut-off read from the data, not from the text of the source: active = normalized growth mostly below about 0.91 (no sharp cut-off); inconclusive = no clear call, values can overlap the other calls; inactive = mostly above about 0.92. Some of the results follow.

Assay: chemical genetic growth profiling, strain panel (AID 1159580);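 note: tested at 20 µM; growth read once vehicle control cultures reached saturation at 30 °C; 1 = growth at the plate median or of vehicle wells; lower values mean less growth of the strain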
Conditions: growth OD

Measured: normalized growth

C[C@H]1CC2C([C@@H](O)C[C@@]3(C)C2CC[C@]3(O)C(=O)CO)[C@@]2(C)C=CC(=O)C=C12 (some centres not stated)
inactive: S. cerevisiae deletion strains, locus YJR075W, strain HOC1, hits give low values 1.01 | S. cerevisiae deletion strains, locus YKL009W, strain mrt4, hits give low values 0.997 | S. cerevisiae deletion strains, locus YKL068W, hits give low values 0.999 | S. cerevisiae deletion strains, locus YKL085W, strain MDH1 (second series), hits give low values 1 | S. cerevisiae deletion strains, locus YKL085W, strain MDH1, hits give low values 1 | S. cerevisiae deletion strains, locus YKL160W, strain elf1, hits give low values 0.975 | S. cerevisiae deletion strains, locus YKL190W, strain CNB1, hits give low values 0.995 | S. cerevisiae deletion strains, locus YKR001C, strain vps1, hits give low values 1.02 | S. cerevisiae deletion strains, locus YKR026C, strain gcn3, hits give low values 0.999 | S. cerevisiae deletion strains, locus YKR091W, strain srl3, hits give low values 1.01 | S. cerevisiae deletion strains, locus YLL001W, strain dnm1, hits give low values 0.96 | S. cerevisiae deletion strains, locus YLL026W, hits give low values 0.982 | S. cerevisiae deletion strains, locus YLL041C, strain sdh2, hits give low values 1.01 | S. cerevisiae deletion strains, locus YLR027C, strain aat2, hits give low values 0.985 | S. cerevisiae deletion strains, locus YLR039C, strain RIC1, hits give low values 0.982 | S. cerevisiae deletion strains, locus YLR058C, strain SHM2, hits give low values 0.999 | S. cerevisiae deletion strains, locus YLR102C, strain apc9, hits give low values 1.02 | S. cerevisiae deletion strains, locus YLR113W, strain HOG1, hits give low values 1.03 | S. cerevisiae deletion strains, locus YLR221C, strain rsa3, hits give low values 1.01 | S. cerevisiae deletion strains, locus YLR258W, strain gsy2, hits give low values 1.01 | S. cerevisiae deletion strains, locus YLR262C, strain YPT6 (second series), hits give low values 0.968 | S. cerevisiae deletion strains, locus YLR262C, strain YPT6, hits give low values 0.996 | S. cerevisiae deletion strains, locus YLR268W, strain sec22, hits give low values 1.07 | S. cerevisiae deletion strains, locus YLR320W, strain mms22, hits give low values 0.989 | S. cerevisiae deletion strains, locus YLR330W, strain CHS5, hits give low values 0.999 | S. cerevisiae deletion strains, locus YLR342W, strain FKS1 (second series), hits give low values 1.01 | S. cerevisiae deletion strains, locus YLR342W, strain FKS1, hits give low values 0.985 | S. cerevisiae deletion strains, locus YLR357W, strain rsc2, hits give low values 0.996 | S. cerevisiae deletion strains, locus YLR370C, strain arc18, hits give low values 0.992 | S. cerevisiae deletion strains, locus YLR371W, strain rom2, hits give low values 1.01 | S. cerevisiae deletion strains, locus YLR384C, strain iki3, hits give low values 0.996 | S. cerevisiae deletion strains, locus YLR418C, strain cdc73, hits give low values 1.01 | S. cerevisiae deletion strains, locus YML016C, strain PPZ1, hits give low values 1.01 | S. cerevisiae deletion strains, locus YML032C, strain rad52, hits give low values 1.04 | S. cerevisiae deletion strains, locus YML120C, strain ndi1, hits give low values 0.973 | S. cerevisiae deletion strains, locus YML124C, strain tub3, hits give low values 1.01 | S. cerevisiae deletion strains, locus YMR058W, strain fet3, hits give low values 0.994 | S. cerevisiae deletion strains, locus YMR078C, strain ctf18, hits give low values 1.01 | S. cerevisiae deletion strains, locus YMR125W, strain sto1, hits give low values 1.01 | S. cerevisiae deletion strains, locus YMR129W, hits give low values 1 | S. cerevisiae deletion strains, locus YMR205C, strain PFK2, hits give low values 0.993 | S. cerevisiae deletion strains, locus YMR223W, strain ubp8, hits give low values 0.986 | S. cerevisiae deletion strains, locus YMR231W, strain pep5, hits give low values 0.991 | S. cerevisiae deletion strains, locus YMR263W, strain SAP30, hits give low values 1 | S. cerevisiae deletion strains, locus YMR307W, strain GAS1, hits give low values 1 | S. cerevisiae deletion strains, locus YNL067W, strain RPL9B, hits give low values 1.03 | S. cerevisiae deletion strains, locus YNL071W, strain lat1, hits give low values 1 | S. cerevisiae deletion strains, locus YNL128W, strain TEP1, hits give low values 0.982 | S. cerevisiae deletion strains, locus YNL153C, strain GIM3, hits give low values 1.01 | S. cerevisiae deletion strains, locus YNL183C, strain NPR1, hits give low values 0.994 | S. cerevisiae deletion strains, locus YNL209W, strain ssb2, hits give low values 1.02 | S. cerevisiae deletion strains, locus YNL233W, strain BNI4, hits give low values 1.01 | S. cerevisiae deletion strains, locus YNL248C, strain rpa49, hits give low values 1.01 | S. cerevisiae deletion strains, locus YNL250W, strain rad50, hits give low values 1.01 | S. cerevisiae deletion strains, locus YNL271C, strain bni1, hits give low values 1.01 | S. cerevisiae deletion strains, locus YNL298W, strain CLA4, hits give low values 1.01 | S. cerevisiae deletion strains, locus YNL307C, strain MCK1, hits give low values 1.02 | S. cerevisiae deletion strains, locus YNL322C, strain KRE1 (second series), hits give low values 1 | S. cerevisiae deletion strains, locus YNL322C, strain KRE1, hits give low values 0.992 | S. cerevisiae deletion strains, locus YNR049C, strain mso1, hits give low values 1 | S. cerevisiae deletion strains, locus YNR052C, strain pop2, hits give low values 1.02 | S. cerevisiae deletion strains, locus YOL006C, strain TOP1, hits give low values 1.04 | S. cerevisiae deletion strains, locus YOL012C, strain htz1 1.61 | S. cerevisiae deletion strains, locus YOL147C, strain pex11, hits give low values 1.01 | S. cerevisiae deletion strains, locus YOR001W, strain rrp6, hits give low values 0.966 | S. cerevisiae deletion strains, locus YOR061W, strain CKA2, hits give low values 1 | S. cerevisiae deletion strains, locus YOR069W, strain VPS5, hits give low values 1 | S. cerevisiae deletion strains, locus YOR070C, strain gyp1, hits give low values 1 | S. cerevisiae deletion strains, locus YOR080W, strain dia2, hits give low values 0.986 | S. cerevisiae deletion strains, locus YOR083W, strain WHI5, hits give low values 0.959 | S. cerevisiae deletion strains, locus YOR106W, strain vam3, hits give low values 0.987 | S. cerevisiae deletion strains, locus YOR136W, strain idh2, hits give low values 1.01 | S. cerevisiae deletion strains, locus YOR144C, strain elg1, hits give low values 1.01 | S. cerevisiae deletion strains, locus YOR184W, strain ser1, hits give low values 1 | S. cerevisiae deletion strains, locus YOR231W, strain MKK1, hits give low values 1.02 | S. cerevisiae deletion strains, locus YOR265W, strain rbl2, hits give low values 0.995 | S. cerevisiae deletion strains, locus YOR270C, strain vph1, hits give low values 1.02 | S. cerevisiae deletion strains, locus YOR290C, strain snf2, hits give low values 1 | S. cerevisiae deletion strains, locus YOR316C, strain cot1, hits give low values 1.01 | S. cerevisiae deletion strains, locus YPL051W, strain arl3, hits give low values 0.988 | S. cerevisiae deletion strains, locus YPL055C, strain LGE1, hits give low values 0.982 | S. cerevisiae deletion strains, locus YPL078C, strain atp4, hits give low values 0.959 | S. cerevisiae deletion strains, locus YPL106C, strain sse1, hits give low values 1.02 | S. cerevisiae deletion strains, locus YPL240C, strain hsp82, hits give low values 1.01 | S. cerevisiae deletion strains, locus YPL241C, strain CIN2, hits give low values 0.996 | S. cerevisiae deletion strains, locus YPL256C, strain CLN2, hits give low values 1.1 | S. cerevisiae deletion strains, locus YPR119W, strain clb2, hits give low values 1.01 | S. cerevisiae deletion strains, locus YPR141C, strain kar3, hits give low values 1.01 | S. cerevisiae deletion strains, locus YPR163C, strain tif3, hits give low values 1.02 | S. cerevisiae deletion strains, locus YPR167C, strain met16, hits give low values 1.01 | S. cerevisiae deletion strains, strain wtn01, hits give low values 1.03 | S. cerevisiae strains, strain wild type, hits give low values 0.998
